# Assay results taken from PubChem BioAssay.
# Calls of active or inactive are those of the source. Cut-off read from the data, not from the text of the source, unless noted: active = inhibition above about 80%; inactive = the rest.
# Experiments:
# [1] = growth inhibition, single agent or in combination, cell-based, chromothripsis tumors, cisplatin or BGB combos (AID 1671449); settings: LFS_MB_P medulloblastoma cells;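 note: cells exposed for 96 hours; 0% = vehicle DMSO and 100% = killing by high DMSO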
# [2] = growth inhibition, single agent and combos, cell-based, chromothripsis tumors, cisplatin or BGB combos (AID 1671450); settings: HDN33 neuroblastoma cells, stronger effect = higher value;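 note: cells exposed to compound for four days; 0% = vehicle DMSO and 100% = cell killing by high DMSO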
# [3] = growth inhibition, single agents and combos, ICB984, cell-based, cisplatin or BGB combos, synergistic combos for chromothripsis tumors (AID 1671451; call rule not given here;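 note: cells exposed for 96 hours before readout; 0% = vehicle DMSO and 100% = killing by high DMSO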); settings: ICB984 medulloblastoma cells, drug combinations, stronger effect = higher value
# [4] = growth inhibition, single agents and combos, LFS_MB_1R, cell-based, cisplatin or BGB combos, synergistic combos for chromothripsis tumors (AID 1671452); settings: LFS_MB_1R medulloblastoma cells, stronger effect = higher value;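 note: cells exposed for 96 hours before readout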
# [5] = growth inhibition, single agents and combos, HTB85, cell-based, BGB or cisplatin IC20 combos, synergistic combos for chromothripsis tumors (AID 1671453); settings: HTB85 osteosarcoma cells, drug combinations, stronger effect = higher value;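 note: cells exposed for 96 hours before readout; 0% = vehicle DMSO and 100% = high DMSO killing control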
# [6] = growth inhibition, single agents and combos, CRL2098, cell-based, BGB or cisplatin IC20 combos, synergistic combos for chromothripsis tumors (AID 1671454); settings: CRL2098 osteosarcoma cells, drug combinations, stronger effect = higher value;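 note: cells exposed for 96 h before readout; 0% = vehicle DMSO and 100% = killing by high DMSO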
# [7] = growth inhibition, single agents and combos, HD-MB03, cell-based, BGB or cisplatin IC20 combos, synergistic combos for chromothripsis tumors (AID 1671455; in the data active = inhibition above about 83%;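 note: 0% = vehicle DMSO and 100% = high DMSO as cytotoxic control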); settings: HD-MB03 medulloblastoma cells, stronger effect = higher value
# [8] = growth inhibition, single agents and combos, UWB1.289, cell-based, BGB or cisplatin combos, synergistic combos for chromothripsis tumors (AID 1671456); settings: UWB1.289 ovarian carcinoma cells, stronger effect = higher value;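 note: cells exposed to compound for four days; 0% = vehicle DMSO and 100% = killing by high DMSO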
# [9] = growth inhibition, single agents and combos, LFS_MB_2R, cell-based, cisplatin combos, synergistic combos for chromothripsis tumors (AID 1671457); settings: LFS_MB_2R medulloblastoma cells, stronger effect = higher value;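 note: cells exposed to compound for four days before readout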
# [10] = growth inhibition, MDA-MB-436, cell-based, BGB or cisplatin combos, synergistic combos for chromothripsis tumors (AID 1671458; call rule not given here;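 note: cells exposed for 96 hours; 0% = vehicle DMSO and 100% = killing by high DMSO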); settings: MDA-MB-436 breast carcinoma growth inhibition, drug combinations, stronger effect = higher value
# [11] = UWB1.289_BRCA1 ovarian cancer growth, cell-based, BGB or cisplatin combinations (AID 1671459); settings: UWB1.289 BRCA1 ovarian carcinoma, drug combinations, stronger effect = higher value
# [12] = drug combination toxicity in non-malignant astrocytes – cell-based, BGB or cisplatin IC20 combos, cytotoxicity control for chromothriptic childhood tumor combination screen (AID 1671460); settings: Human astrocytes, viability inhibition, drug combinations, at 0.5 µM, stronger effect = higher value;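 note: cells exposed to compounds for 96 hours before viability readout; 0% = vehicle and 100% = killing control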
# [13] = BT084 cell growth, single and combined drugs, ICGC_MB145, cisplatin and BGB IC40 combos (AID 1671461); settings: BT084 medulloblastoma cells, drug combinations, stronger effect = higher value;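 note: cells exposed to drugs for 96 hours; 0% = vehicle DMSO and 100% = high DMSO full killing control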
# [14] = RCMB18 cell growth, single agent and combined, cisplatin and BGB IC40 combos (AID 1671462); settings: RCMB18 medulloblastoma cells, stronger effect = higher value;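 note: cells exposed to compound for four days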
# [15] = CRL1545 cell growth, single agent and combined, cisplatin and BGB IC20 combos (AID 1671464); settings: CRL1545 osteosarcoma cells, stronger effect = higher value;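 note: cells exposed to compound for 96 hours before readout; 0% = vehicle DMSO and 100% = high DMSO killing control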
# [16] = measured here: combination with BGB IC40, at 0.05 µM
# [17] = measured here: with BGB IC20 combination, at 0.5 µM
# [18] = measured here: with cisplatin IC20 combination, at 0.5 µM
# [19] = measured here: combination with cisplatin, at 0.5 µM
# [20] = measured here: combination with cisplatin, at 5 µM
smiles,measurement,setting,value
N#Cc1ccc(OC2CCC(NC(=O)CCSc3nc4ccccc4c(=O)[nH]3)CC2)cc1 (stereo not drawn),inhibition,"[1]; at 0.5 µM, stronger effect = higher value",-11.7% (inactive)
same,inhibition,"[1]; measured here: combination with BGB IC20, at 0.005 µM",-15.6%
same,inhibition,"[1]; measured here: combination with BGB IC40, at 0.005 µM",-25.5%
same,inhibition,[1]; [16],-19.3%
same,inhibition,"[1]; measured here: combination with cisplatin, at 0.5 µM, stronger effect = higher value",-29.6%
same,inhibition,"[1]; measured here: combination with cisplatin, at 5 µM, stronger effect = higher value",-57.3%
same,inhibition,"[2]; BGB combo, at 5 µM",8.7%
same,inhibition,[2]; at 0.5 µM,15.1% (inactive)
same,inhibition,"[2]; cisplatin combo, at 5 µM",37.4%
same,inhibition,[2]; [17],12.5%
same,inhibition,[2]; [18],15.6%
same,inhibition,"[2]; single agent, at 5 µM",35.9%
same,inhibition,"[3]; BGB IC20 combo, at 0.005 µM",-4.21%
same,inhibition,"[3]; BGB IC40 combo, at 0.005 µM",-8.75%
same,inhibition,"[3]; BGB IC40 combo, at 0.05 µM",7.9%
same,inhibition,[3]; at 0.5 µM,-30.9% (inactive)
same,inhibition,"[3]; cisplatin combo, at 0.05 µM",4.58%
same,inhibition,"[3]; cisplatin combo, at 0.5 µM",-24.9%
same,inhibition,"[3]; cisplatin combo, at 5 µM",-26.6%
same,inhibition,"[3]; measured here: 5 uM single agent, at 5 µM",2.34%
same,inhibition,[4]; at 0.5 µM,-15.5% (inactive)
same,inhibition,[4]; [16],-12.5%
same,inhibition,[4]; [19],-1.66%
same,inhibition,[4]; [20],-48.1%
same,inhibition,[5]; at 0.5 µM,8.65% (inactive)
same,inhibition,"[5]; measured here: with BGB IC20, at 0.5 µM",1.42%
same,inhibition,"[5]; measured here: with BGB IC20, at 5 µM",-9.23%
same,inhibition,"[5]; measured here: with cisplatin IC20, at 0.5 µM",9.73%
same,inhibition,"[5]; measured here: with cisplatin IC20, at 5 µM",-13.4%
same,inhibition,"[5]; single agent, at 5 µM",12.3%
same,inhibition,[6]; at 0.5 µM,-13.9% (inactive)
same,inhibition,"[6]; measured here: combination with BGB at IC20, at 0.5 µM",25.6%
same,inhibition,"[6]; measured here: combination with cisplatin at IC20, at 0.5 µM",-58.5%
same,inhibition,[7]; at 0.5 µM,5.55% (inactive)
same,inhibition,"[7]; measured here: combo with BGB at IC20, at 0.5 µM",2.46%
same,inhibition,"[7]; measured here: combo with cisplatin at IC20, at 0.5 µM",7.46%
same,inhibition,[8]; at 0.5 µM,13.3% (inactive)
same,inhibition,"[8]; measured here: inhibition with BGB combination, at 0.05 µM",-10.8%
same,inhibition,"[8]; measured here: inhibition with cisplatin combination, at 0.05 µM",9.73%
same,inhibition,[9]; at 0.5 µM,-13.3% (inactive)
same,inhibition,[9]; [19],-14.4%
same,inhibition,[9]; [20],-3.9%
same,inhibition,[10]; at 0.5 µM,3.61% (inactive)
same,inhibition,"[10]; measured here: BGB combination, at 0.5 µM",-7.72%
same,inhibition,"[10]; measured here: BGB combination, at 5 µM",-9.87%
same,inhibition,"[10]; measured here: cisplatin combination, at 0.5 µM",1.31%
same,inhibition,"[10]; measured here: cisplatin combination, at 5 µM",0.512%
same,inhibition,"[11]; BGB combination, concentration series, at 5 µM",24.2%
same,inhibition,[11]; at 0.5 µM,9.54% (inactive)
same,inhibition,"[11]; cisplatin combination, concentration series, at 5 µM",-12.4%
same,inhibition,[12],37.4% (inactive)
same,inhibition,[12]; measured here: combo with BGB IC20,26.2%
same,inhibition,[12]; measured here: combo with cisplatin IC20,40.6%
same,inhibition,[13]; at 0.5 µM,0.647% (inactive)
same,inhibition,"[13]; cisplatin combination, at 0.5 µM",-17.2%
same,inhibition,"[13]; cisplatin combination, at 5 µM",-3.13%
same,inhibition,"[13]; measured here: BGB IC40 combination 0.05 uM, at 0.05 µM",-41.1%
same,inhibition,"[13]; single agent, at 5 µM",-16.5%
same,inhibition,[14]; at 0.5 µM,7.33% (inactive)
same,inhibition,"[14]; cisplatin combo, at 5 µM",-24.6%
same,inhibition,"[14]; measured here: BGB IC40 combination, at 0.05 µM",-11.2%
same,inhibition,[14]; [19],27.6%
same,inhibition,"[14]; single agent, at 5 µM",-12.9%
same,inhibition,[15]; at 0.5 µM,-30% (inactive)
same,inhibition,[15]; [17],-19.6%
same,inhibition,[15]; [18],-37.4%
same,inhibition,"[15]; single agent, at 0.05 µM",34.4%
same,inhibition,"[15]; single agent, at 5 µM",4.49%
